In PubChem BioAssay (Tox21):
Inconclusive results are not listed. The source made the active and inactive calls. Unless noted, calls come from the whole dose curve.

Tests used:
[1] = Nuclear factor erythroid 2-related factor 2/antioxidant responsive element (Nrf2/ARE) small molecule agonists: luciferase reporter gene qHTS assay in human keratinocytes (AID 1919969); note: nearly all actives have a fitted effect of over 35% in size; note: potency is the fitted concentration of half-maximal effect
[2] = target: Gonadotropin-releasing hormone receptor (Homo sapiens) (UniProt P30968); assay: Human gonadotropin-releasing hormone receptor (GnRHR) small molecule agonists, calcium flux assay in GnRHR-HEK293 cells (AID 1920063); note: nearly all actives have a fitted effect of over 35% in size
In short: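 Stable human GnRHR HEK293 line. 18 h plating, then calcium dye for 1 h at 37 C. Agonist-mode compound addition from DMSO stocks; fluorescence monitored 3 min.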

[3] = target: KiSS-1 receptor (Homo sapiens) (UniProt Q969F8); assay: Human kisspeptin (KISS1R) small molecule agonists, calcium flux assay in KISS1R-HEK293 cells (AID 1920064; active = well fitted activation curve with a large enough effect in the repeat runs)
In short: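 After overnight (18 h) culture at 37 C/5% CO2, human KISS1R-HEK293 cells received calcium dye for 1 h, then test compound; emission at 540 nm (excitation 480 nm) was tracked for 3 min.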

[4] = G protein-coupled receptor (GPCR) small molecule agonists, calcium flux assay: HEK293 wild type cell line counter screen (AID 1920065)
In short: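 Following 18 h incubation at 37 C/5% CO2, plates got calcium dye for 1 h; compounds, ATP or DMSO were then pinned in and fluorescence followed kinetically (480/540 nm).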

[5] = p53 small molecule agonists, cell-based qHTS assay with human liver microsomes (AID 1963577);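 note: p53 response element beta-lactamase reporter cells with liver microsomes plus NADPH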
In short: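 Reporter activation was measured by LiveBLAzer fluorescence intensity in p53RE-bla cells, which had been exposed to compounds for 16 h at 37 C alongside 0.5 mg/mL human liver microsomes and 0.5 mg/mL NADPH (final concentrations).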

[6] = p53 small molecule agonists, cell-based qHTS assay with human liver microsomes: qHTS cell viability counter screen (AID 1963579); note: nearly all actives have a fitted effect of over 45% in size; note: potency is the fitted concentration of half-maximal effect
In short: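 HLM-supplemented (0.5 mg/mL final) and NADPH-supplemented (0.5 mg/mL final) p53RE-bla cultures, 4,000 cells per well, were dosed with compounds in DMSO for 16 h at 37 C; luminescent ATP detection (CellTiter-Glo, 30 min, room temperature) quantified surviving cells.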

[7] = p53 small molecule agonists, cell-based qHTS assay: qHTS cell viability counter screen (AID 1963581); note: nearly all actives have a fitted effect of over 45% in size; note: potency is the fitted concentration of half-maximal effect
In short: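 qHTS counter screen: 16 h compound exposure at 37 C of p53RE-bla HCT-116 cells (4,000 per well, seeded 5 h prior), cell viability by ATP luminescence.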

[8] = p53 small molecule agonists, cell-based qHTS assay (AID 1963582; active = well fitted activation curve with a large enough effect in the signal ratio in the repeat runs, not every such curve was filed as active; the % refers to the signal ratio)
In short: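 Measured: fluorescence from cleaved LiveBLAzer substrate. System: p53RE-bla cells, 16 h compound treatment at 37 C, 2 h substrate step at room temperature.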

[9] = cAMP Responsive Elements (CRE) small molecule agonists, cell-based qHTS assay (AID 1963590)
In short: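 Test agents in DMSO were incubated 3 h at 37 C/5% CO2 with CRE-bla HEK 293T cells seeded 18 h earlier; LiveBLAzer B/G FRET substrate was added and read after 2 h at room temperature.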

[10] = cAMP Responsive Elements (CRE) small molecule antagonists, cell-based qHTS assay (AID 1963591; active = well fitted inhibition curve with a large enough effect in the signal ratio in the repeat runs, not every such curve was filed as active; the % refers to the signal ratio; note: potency is the fitted concentration of half-maximal effect)
In short: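 Reporter line CRE-bla HEK 293T in dialyzed-FBS DMEM; cells preincubated 18 h, treated 3 h with compound plus NKH477 (0.25 uM final); LiveBLAzer FRET, 2 h RT.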

[11] = target: Beta-2 adrenergic receptor (Homo sapiens) (UniProt P07550); assay: Adrenergic beta2 receptor (ADRB2) small molecule antagonists, cell-based qHTS assay (AID 1963592); note: series mostly up to about 92 µM; nearly all actives have a fitted effect of over 50% in size
In short: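 Assay format: CHO-ADRB2 cells, 18-20hr seeding at 37C/5% CO2, then compound plus 1nM isoproterenol agonist mix for 0.5hr RT. Homogeneous time-resolved fluorescence cAMP detection after 1hr, expressed as 665/615 nm ratio.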

[12] = target: Beta-2 adrenergic receptor (Homo sapiens) (UniProt P07550); assay: Adrenergic beta2 receptor (ADRB2) small molecule agonists, cell-based qHTS assay (AID 1963593);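 note: CHO cells stably overexpressing human ADRB2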
In short: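 CHO cells stably over-expressing ADRB2 were plated overnight at 37C, then dosed with compounds plus a stimulation mix containing 100uM IBMX and 25uM Ro-20-1724 for 0.5hr at room temperature. cAMP was measured by HTRF competition, 1hr.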

[13] = target: D(2) dopamine receptor (Homo sapiens) (UniProt P14416); assay: Dopamine D2 receptor (DRD2) small molecule agonists, cell-based qHTS assay (AID 1963594); note: nearly all actives have a fitted effect of over 35% in size
In short: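 HEK293 cells stably expressing DRD2 were cultured 24 h at 37 C, then given Ro20-1724 (0.1 mM final) and compounds for 10 min at room temperature. NKH477 (200nM) was then added for 30 min. cAMP was read by HTRF.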

[14] = target: D(2) dopamine receptor (Homo sapiens) (UniProt P14416); assay: Dopamine D2 receptor (DRD2) small molecule antagonists, cell-based qHTS assay (AID 1963595; active = well fitted inhibition curve with a large enough effect in the signal ratio in the repeat runs, with a control signal flat; the % refers to the signal ratio)
In short: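 HTRF cAMP read-out at 665 and 620 nm emission (340 nm excitation). Antagonist mode: compounds were tested against 12 nM quinpirole in DRD2-HEK293 cells, with 200 nM NKH477 raising cAMP and 0.1 mM Ro20-1724 blocking its breakdown.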

[15] = p53 small molecule agonists, cell-based qHTS assay with rat liver microsomes (AID 1963578)
In short: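 Compound in DMSO added to p53RE-bla cells 5 h post-plating; rat microsomes/NADPH 0.5 mg/mL final; 16 h, 37 C; LiveBLAzer 2 h RT.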

[16] = p53 small molecule agonists, cell-based qHTS assay with rat liver microsomes: qHTS cell viability counter screen (AID 1963580); note: nearly all actives have a fitted effect of over 45% in size
In short: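 Luminescent ATP readout (CellTiter-Glo, 30 min at room temperature) reports viability of p53RE-bla HCT-116 cells after 16 h at 37 C with test compounds under metabolic activation by rat liver microsomes and NADPH at 0.5 mg/mL final each.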

[17] = target: 5-hydroxytryptamine receptor 2A (Homo sapiens) (UniProt P28223); assay: 5-hydroxytryptamine receptor 2A (HTR2A) small molecule antagonists, cell-based qHTS assay (AID 1963586); note: nearly all actives have a fitted effect of over 45% in size
In short: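 CHO cells stably expressing human HTR2A were plated for 18 h at 37 C, then loaded with calcium dye for 1 h. Compounds were preincubated 5 min at room temperature before DOI (4 nM solution) was added. Kinetic fluorescence was read for 3 min.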

[18] = target: 5-hydroxytryptamine receptor 2A (Homo sapiens) (UniProt P28223); assay: 5-hydroxytryptamine receptor 2A (HTR2A) small molecule agonists, cell-based qHTS assay (AID 1963587); note: nearly all actives have a fitted effect of over 30% in size
In short: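 HTR2A-CHO cells, plated 18 h at 37 C/5% CO2, dye-loaded 1 h at 37 C; compounds in DMSO added by pin tool (agonist mode). Intracellular calcium flux read as kinetic fluorescence on FDSS over 2 min at 1 s intervals.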

[19] = target: Muscarinic acetylcholine receptor M1 (Homo sapiens) (UniProt P11229); assay: Cholinergic receptor muscarinic 1 (CHRM1) small molecule antagonists, cell-based qHTS assay (AID 1963588); note: nearly all actives have a fitted effect of over 40% in size; note: potency is the fitted concentration of half-maximal effect
In short: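 Compounds were tested at 15 concentrations in three independent runs. Dye-loaded CHRM1-CHO cells were exposed 5 min at room temperature before stimulation by acetylcholine added at 50nM. Intracellular calcium was read kinetically on FDSS for 3 min.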

[20] = target: Muscarinic acetylcholine receptor M1 (Homo sapiens) (UniProt P11229); assay: Cholinergic receptor muscarinic 1 (CHRM1) small molecule agonists, cell-based qHTS assay (AID 1963589); note: nearly all actives have a fitted effect of over 35% in size
In short: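 Kinetic fluorescence (1 s intervals) of calcium-sensitive dye in human M1 CHO cells after compound addition; cells pre-incubated 18 h at 37 C/5% CO2 and dye-loaded 1 h.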
% is set by controls: 0 for no effect and ±100 for the full control effect.

Chain of Gonadotropin-releasing hormone receptor (Homo sapiens) (P30968 whole entry, looked up): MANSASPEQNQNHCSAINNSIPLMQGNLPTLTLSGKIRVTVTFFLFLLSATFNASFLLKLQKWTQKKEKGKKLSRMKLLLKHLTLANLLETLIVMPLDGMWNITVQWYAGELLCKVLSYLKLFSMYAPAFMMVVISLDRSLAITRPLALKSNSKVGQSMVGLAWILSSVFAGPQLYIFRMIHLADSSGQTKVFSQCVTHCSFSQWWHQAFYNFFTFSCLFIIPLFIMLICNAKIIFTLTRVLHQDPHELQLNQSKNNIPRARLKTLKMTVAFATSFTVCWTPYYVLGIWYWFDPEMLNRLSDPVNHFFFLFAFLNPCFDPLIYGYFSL
Chain of Beta-2 adrenergic receptor (Homo sapiens) (P07550 whole entry, looked up): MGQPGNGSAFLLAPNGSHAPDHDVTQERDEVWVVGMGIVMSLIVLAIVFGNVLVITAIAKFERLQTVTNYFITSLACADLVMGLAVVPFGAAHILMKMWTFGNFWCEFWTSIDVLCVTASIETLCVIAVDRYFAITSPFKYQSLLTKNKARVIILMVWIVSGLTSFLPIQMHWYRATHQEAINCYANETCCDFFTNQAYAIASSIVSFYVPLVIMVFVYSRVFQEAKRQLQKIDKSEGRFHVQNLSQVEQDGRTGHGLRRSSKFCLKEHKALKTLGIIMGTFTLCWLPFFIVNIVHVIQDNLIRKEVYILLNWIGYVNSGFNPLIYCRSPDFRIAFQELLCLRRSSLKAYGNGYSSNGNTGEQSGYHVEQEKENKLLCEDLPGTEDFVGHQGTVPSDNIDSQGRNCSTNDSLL
Chain of Muscarinic acetylcholine receptor M1 (Homo sapiens) (P11229 whole entry, looked up): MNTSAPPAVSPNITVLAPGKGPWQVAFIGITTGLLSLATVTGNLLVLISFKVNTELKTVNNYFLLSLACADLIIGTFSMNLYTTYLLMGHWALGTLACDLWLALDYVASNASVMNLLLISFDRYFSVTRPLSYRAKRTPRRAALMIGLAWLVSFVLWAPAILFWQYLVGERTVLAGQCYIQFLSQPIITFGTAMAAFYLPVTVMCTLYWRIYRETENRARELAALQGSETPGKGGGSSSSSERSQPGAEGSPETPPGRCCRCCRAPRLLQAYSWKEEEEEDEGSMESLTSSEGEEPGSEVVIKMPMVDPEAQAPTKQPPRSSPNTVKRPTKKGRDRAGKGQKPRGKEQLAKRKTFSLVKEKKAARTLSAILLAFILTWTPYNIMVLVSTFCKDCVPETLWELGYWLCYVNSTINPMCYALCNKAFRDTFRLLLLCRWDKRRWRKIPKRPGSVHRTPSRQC
Chain of 5-hydroxytryptamine receptor 2A (Homo sapiens) (P28223 whole entry, looked up): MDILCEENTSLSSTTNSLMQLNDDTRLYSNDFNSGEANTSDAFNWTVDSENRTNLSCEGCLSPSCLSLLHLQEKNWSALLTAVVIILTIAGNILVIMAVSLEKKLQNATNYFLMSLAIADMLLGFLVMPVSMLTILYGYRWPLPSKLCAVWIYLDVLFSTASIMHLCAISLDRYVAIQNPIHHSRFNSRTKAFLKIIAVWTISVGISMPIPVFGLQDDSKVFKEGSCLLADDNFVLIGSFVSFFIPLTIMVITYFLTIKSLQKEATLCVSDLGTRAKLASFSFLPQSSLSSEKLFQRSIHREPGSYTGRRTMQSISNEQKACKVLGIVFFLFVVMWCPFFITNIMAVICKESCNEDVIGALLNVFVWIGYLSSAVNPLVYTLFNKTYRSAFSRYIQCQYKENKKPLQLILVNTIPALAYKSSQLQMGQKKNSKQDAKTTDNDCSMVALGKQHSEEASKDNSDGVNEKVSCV
Chain of D(2) dopamine receptor (Homo sapiens) (P14416 whole entry, looked up): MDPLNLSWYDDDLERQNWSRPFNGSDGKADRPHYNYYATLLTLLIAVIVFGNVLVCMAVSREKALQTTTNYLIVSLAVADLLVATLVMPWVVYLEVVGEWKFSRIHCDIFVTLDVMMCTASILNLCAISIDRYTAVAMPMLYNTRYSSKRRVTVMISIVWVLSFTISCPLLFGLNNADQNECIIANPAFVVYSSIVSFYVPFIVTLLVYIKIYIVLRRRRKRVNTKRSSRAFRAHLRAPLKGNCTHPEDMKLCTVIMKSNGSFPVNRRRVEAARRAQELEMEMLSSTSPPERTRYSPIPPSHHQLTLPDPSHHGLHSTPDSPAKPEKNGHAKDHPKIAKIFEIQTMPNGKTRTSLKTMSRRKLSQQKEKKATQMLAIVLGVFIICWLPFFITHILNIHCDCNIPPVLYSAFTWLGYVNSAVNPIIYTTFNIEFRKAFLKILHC
Chain of KiSS-1 receptor (Homo sapiens) (Q969F8 whole entry, looked up): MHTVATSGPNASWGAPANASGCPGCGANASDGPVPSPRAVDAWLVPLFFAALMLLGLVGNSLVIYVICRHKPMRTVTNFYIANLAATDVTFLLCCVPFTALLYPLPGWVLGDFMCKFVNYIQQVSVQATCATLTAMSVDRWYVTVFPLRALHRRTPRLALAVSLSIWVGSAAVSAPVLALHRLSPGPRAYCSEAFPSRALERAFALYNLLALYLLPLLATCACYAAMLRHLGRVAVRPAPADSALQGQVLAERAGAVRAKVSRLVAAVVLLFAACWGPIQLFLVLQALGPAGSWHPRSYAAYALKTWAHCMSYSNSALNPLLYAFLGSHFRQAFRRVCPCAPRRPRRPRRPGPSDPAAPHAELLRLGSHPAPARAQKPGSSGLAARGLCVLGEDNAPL

O=C(O)P(=O)(O)O
inactive: Potency [1] | Potency [2] | outcome [3] | outcome [4] | Potency [5] | Potency [6] | Potency [7] | Potency [8] | Potency [9] | Potency [10] | Potency [11] | Potency [12] | Potency [13] | Potency [14]

CC(C)C(O)C(C)(C)CO (stereo not given)
inactive: Potency [1] | Potency [2] | outcome [3] | outcome [4] | Potency [5] | Potency [15] | Potency [16] | Potency [8] | Potency [17] | Potency [18] | Potency [20] | Potency [9] | Potency [11] | Potency [13] | Potency [14]
active: Potency [7] 3.75 µM | Potency [19] 0.487 µM | Potency [10] 56.2 µM

N[C@@H](CSCCCO)C(=O)O
inactive: activity, positive = activation [1] -5.15% [at 19 µM] | activity change [2] -0.573% [at 11.8 µM, hits give high values] | activation [3] 2.59% [at 15.8 µM] | activation [4] 0.0618% [at 11.8 µM] | activation [5] 1.76% [at 13.5 µM] | activation [15] 4.94% [at 13.6 µM] | activity change, negative = cytotoxicity [16] -10.3% [at 13.5 µM] | activity change, negative = cytotoxicity [7] -10.7% [at 13.5 µM] | activation [8] 9.64% [at 13.5 µM] | activity, negative = inhibition [17] 4.22% [at 12.7 µM] | activation [18] 0.941% [at 15.9 µM] | activity, negative = inhibition [19] -6.77% [at 12.6 µM] | activation [20] -0.169% [at 15.8 µM] | activation [9] 0.961% [at 19 µM] | activity change, negative = inhibition [10] 4.42% [at 18.9 µM] | activity change, negative = inhibition [11] -0.974% [at 19 µM] | activity change, negative = inhibition [14] 8.57% [at 18.9 µM]

NCC1CCC(C(=O)Oc2ccc(CCC(=O)O)cc2)CC1 (stereo not given)
inactive: Potency [1] | Potency [2] | outcome [3] | outcome [4] | Potency [5] | Potency [6] | Potency [7] | Potency [8] | Potency [9] | Potency [10] | Potency [13] | Potency [14]

CC1(C)CC(OC(=O)CCCCCCCCC(=O)OC2CC(C)(C)NC(C)(C)C2)CC(C)(C)N1
inactive: activity, positive = activation [1] -1.35% [at 19 µM] | activity change [2] 1.96% [at 11.8 µM, hits give high values] | activation [3] 3.13% [at 15.8 µM] | activation [4] 0.376% [at 11.8 µM] | activation [15] 0.45% [at 13.6 µM] | activity change, negative = cytotoxicity [16] 20.2% [at 13.5 µM] | activity change, negative = cytotoxicity [7] -0.213% [at 13.5 µM] | activation [8] -3.4% [at 13.5 µM] | activity, negative = inhibition [17] -5.05% [at 12.7 µM] | activation [18] 2.3% [at 15.9 µM] | activity, negative = inhibition [19] 30.1% [at 12.6 µM] | activation [9] 1.42% [at 19 µM] | activity change, negative = inhibition [10] -9.13% [at 18.9 µM] | activity change, negative = inhibition [11] 8.71% [at 19 µM] | activation [13] -4.7% [at 19 µM] | activity change, negative = inhibition [14] 0.47% [at 18.9 µM]
active: Potency [6] 0.884 µM

Cc1c(N)cccc1[N+](=O)[O-]
active: Potency [1] 27.8 µM
inactive: Potency [2] | outcome [3] | outcome [4] | Potency [5] | Potency [15] | Potency [6] | Potency [16] | Potency [8] | Potency [18] | Potency [20] | Potency [9] | Potency [11] | Potency [13] | Potency [14]

CC1=NN(c2ccc(C(=O)O)cc2)C(=O)C1
inactive: Potency [1] | Potency [2] | outcome [3] | outcome [4] | Potency [5] | Potency [6] | Potency [7] | Potency [8] | Potency [17] | Potency [18] | Potency [19] | Potency [20] | Potency [9] | Potency [11] | Potency [12] | Potency [13] | Potency [14]
